We go through 45 compounds from PubChem BioAssay AID1347422 (Sanford-Burnham Center for Chemical Genomics, 2020).

Whole data set: some 1,000 compounds, median “thermal shift dTm” near 0.19, cut for the highest 2% near 1.7. The full list was thinned out, with the highest values kept by preference. Activity calls are given as the source filed them.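 Rule for the calls: active = mean rise in melting temperature of at least 1 degC over same-plate control wells; inactive = below that, where a call was filed.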

The assay deals with Sulfhydryl oxidase 1 (Homo sapiens) (UniProt O00391). Nature of the assay: QSOX1 binders by thermal stabilization, confirmation, QSOX1 inhibitor project, biophysical, protein thermal shift, single concentration (AID 1347422).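 Note: dTm is compound Tm minus mean Tm of DMSO-only wells on that plate.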 To be noted: recombinant hQSOX1 thermal shift, Sypro Orange, at 25 µM, stronger effect = higher value.
Sequence of Sulfhydryl oxidase 1 (Homo sapiens) (O00391 whole entry, looked up): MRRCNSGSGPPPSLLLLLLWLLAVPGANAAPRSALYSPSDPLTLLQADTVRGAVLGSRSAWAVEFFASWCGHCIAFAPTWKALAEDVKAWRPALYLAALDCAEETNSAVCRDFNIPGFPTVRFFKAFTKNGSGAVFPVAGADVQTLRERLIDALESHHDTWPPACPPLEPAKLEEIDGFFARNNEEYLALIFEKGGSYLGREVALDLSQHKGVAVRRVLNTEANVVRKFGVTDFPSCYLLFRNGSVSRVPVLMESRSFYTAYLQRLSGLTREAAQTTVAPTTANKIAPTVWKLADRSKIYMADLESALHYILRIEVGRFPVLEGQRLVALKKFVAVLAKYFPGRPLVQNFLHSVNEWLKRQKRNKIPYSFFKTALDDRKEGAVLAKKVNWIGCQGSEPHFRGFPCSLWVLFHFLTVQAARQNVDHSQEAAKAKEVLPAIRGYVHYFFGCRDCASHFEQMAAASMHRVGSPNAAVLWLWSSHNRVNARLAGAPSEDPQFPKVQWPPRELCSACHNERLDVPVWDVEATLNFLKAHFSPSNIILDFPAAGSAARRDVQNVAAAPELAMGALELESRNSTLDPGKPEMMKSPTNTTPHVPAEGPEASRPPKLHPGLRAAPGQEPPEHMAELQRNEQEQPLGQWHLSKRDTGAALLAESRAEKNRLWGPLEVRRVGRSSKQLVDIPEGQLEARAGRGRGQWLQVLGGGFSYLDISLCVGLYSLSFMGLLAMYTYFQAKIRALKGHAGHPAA
For `Cc1noc(NS(=O)(=O)c2ccc(NC(=O)Nc3ccc(Cl)cc3)cc2)c1C`, the thermal shift dTm came out at 0.7 °C.

On to `N#Cc1nc(/C=C/c2cccs2)oc1NCCc1ccccc1`, for which the thermal shift dTm was -37.7 °C (inactive).

For the compound `COc1ccc(OC)c(-c2nc(NC(=O)c3ccccc3OC)sc2C)c1`, the thermal shift dTm is -7.06 °C (inactive).

Turning to `Nc1cccc(/C=C/C(=O)c2ccccc2)c1`, the thermal shift dTm came to 0.57 °C.

For the compound `Fc1ccc(-c2nc(-c3cccs3)c(-c3cccs3)[nH]2)cc1`, the thermal shift dTm was 3.34 °C (active).

For `O=C(Nc1cccc(-c2nc3ccccc3[nH]2)c1)C1CCCO1` (stereo not given), the thermal shift dTm turned out to be 0.02 °C.

For `Cc1ccc(NC(=O)Nc2ccc(C)c(F)c2)c(C)c1`, the thermal shift dTm worked out at 0.56 °C.

As for `OCc1ccc(OCc2ccc(F)cc2)c(Br)c1`, the thermal shift dTm is 0.58 °C.

Consider `COc1ccc(-c2cc(C(F)(F)F)nc(NCc3cccs3)n2)cc1OC`, for which the thermal shift dTm was found to be 0.11 °C.

`CCC(c1ccc(OC)cc1)N(CC)C(=O)Nc1ccccc1` (stereo not given): the thermal shift dTm turned out to be 0.14 °C.

As for `COc1ccc(NC(=O)Nc2cccnc2)cc1`, the thermal shift dTm amounted to 0.28 °C.

Turning to `CCc1nc2sc(C(=O)c3ccccc3)c(N)c2c2c1CCCC2`, the thermal shift dTm came out at 0.11 °C.

Turning to `Cc1ccccc1OCc1nc(-c2cccc(NC(=O)c3ccco3)c2)no1`, the thermal shift dTm amounted to 0.57 °C.

`CCN(CC)C(=O)c1cccc(NC(=O)Nc2ccc(Cl)cc2)c1`: the thermal shift dTm was 0.23 °C.

As for `NC(=O)c1cn(-c2ccccc2)nc1-c1ccc(-c2ccccc2)cc1`, the thermal shift dTm was 0.07 °C.

Take `COc1ccc(OC)c(NC(=O)Nc2cccc(NC(C)=O)c2)c1`: the thermal shift dTm was 1.91 °C (active).

Turning to `Cc1cc(OCCn2cc(C(=S)N3CCOCC3)c3ccccc32)ccc1Cl`, the thermal shift dTm turned out to be 0.02 °C.

On to `COc1ccc(NC(=O)Nc2ccc(C)cc2C)cc1`, for which the thermal shift dTm turned out to be 0.05 °C.

For `FC(F)(F)c1ccccc1NC(=S)Nc1ccc(OCc2ccccc2)cc1`, the thermal shift dTm is 0.68 °C.

Regarding `Cc1ncc(CNc2ccc(-c3nc4ccccc4[nH]3)cc2)cn1`, the thermal shift dTm came out at 0.14 °C.

Take `O=C(Nc1cccc(-c2ccco2)c1)C1CCN(C(=O)CCc2ccco2)CC1`: the thermal shift dTm is 1.03 °C (active).

Consider `Cc1ccc(/C=C/C(=O)NCC(C)NC(=O)/C=C/c2ccc(C)cc2)cc1` (stereo not given), for which the thermal shift dTm was 0.45 °C.

As for `O=S(=O)(NCCC1=CCCCC1)c1ccc(Cl)s1`, the thermal shift dTm was 0.17 °C.

On to `Cc1cc(C(=O)OCC(=O)Nc2ccc(Cl)cc2)c2ccccc2n1`, for which the thermal shift dTm was -0.03 °C (inactive).

In the case of `O=C(Nc1cccc(Br)c1)C1C2C3CCC(C3)C12` (stereo not given), the thermal shift dTm came to 0.21 °C.

For `CCOc1ccc(/C=C/C(=O)Nc2ccc(OC)cc2OC)cc1`, the thermal shift dTm is 0.02 °C.

Turning to `Cc1ccc(C(=O)Nc2nc(-c3ccccc3)c(C)s2)s1`, the thermal shift dTm came out at 0.01 °C.

For `Cc1nonc1CC(=O)N1CCc2ccc(NC(=O)Cc3ccccc3F)cc2C1`, the thermal shift dTm is 0.29 °C.

`O=C(C#Cc1ccccc1)Nc1ccc2c(c1)OCCO2`: the thermal shift dTm came to 0.24 °C.

`Cc1ccc(Nc2nc(C3(C)CC4(CC(C)OC4=O)C(=O)O3)cs2)cc1` (stereo not given): the thermal shift dTm came out at 0.11 °C.

With `O=C(Nc1nc(-c2ccccc2)ns1)N1CCOc2ccc(Cl)cc2C1`, the thermal shift dTm was determined as 0.23 °C.

With `COc1ccc2[nH]cc(CCNC(=O)c3cccc(Cl)c3)c2c1`, the thermal shift dTm was 1.74 °C (active).

Turning to `CC(=O)Nc1ccc(NC(=O)c2nnn(-c3cccc(Cl)c3)c2N)cc1`, the thermal shift dTm is 0.55 °C.

For the compound `Cc1cccc(Nc2nc3ccc(C)cc3n3cnnc23)c1`, the thermal shift dTm came out at 0.19 °C.

As to `COc1ccc(-c2nnc(Nc3ccc(O)cc3)c3ccccc23)cc1`, the thermal shift dTm was found to be 0.15 °C.

`COc1ccc(C(=O)Nc2ccc(Cl)c(C)n2)cc1Cl`: the thermal shift dTm was 1.85 °C (active).

Regarding `O=C(Nc1cccc(OCc2ccccc2)c1)c1ccco1`, the thermal shift dTm amounted to 0.23 °C.

Turning to `O=C(Nc1cccc(Cl)c1)N1CCC(C(O)(c2ccccc2)c2ccccc2)CC1`, the thermal shift dTm is 0.21 °C.

Turning to `NC(=O)c1ccc(NC(=O)C2CC2(c2ccccc2)c2ccccc2)cc1` (stereo not given), the thermal shift dTm was 0.19 °C.

As for `Cc1cc(C)nc(NS(=O)(=O)c2ccc(NC(=O)c3cccs3)cc2)n1`, the thermal shift dTm was 2.92 °C (active).

Consider `O=C(Nc1cccc(-c2noc(CCc3ccccc3)n2)c1)c1cccs1`, for which the thermal shift dTm was found to be 0.1 °C.

On to `CCCc1cc(=O)[nH]c(SCC(=O)Nc2nc(-c3ccccc3)cs2)n1`, for which the thermal shift dTm is 1.07 °C (active).

As for `Cc1ccc(-c2cn(S(=O)(=O)c3cccc4nsnc34)nc2N)cc1`, the thermal shift dTm worked out at 0.1 °C.

In the case of `CCc1ccc(NC(=O)Nc2cc(F)ccc2F)cc1`, the thermal shift dTm is -15.7 °C (inactive).

As for `Cc1ccc(NC(=O)N2CCC(Cc3ccccc3)CC2)cc1`, the thermal shift dTm worked out at 0.07 °C.
